Screens: PubChem, several laboratories
tim10-1 inh: tim10-1 yeast growth inhibition; 2.2% of 330,000 active; S. cerevisiae tim10-1 ts strain growth, BacTiter-Glo, 24 h; inhibition, % at 20 µM;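 active = inhibition of at least 40%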;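 also: mutant grown at 25 °C; 0% = DMSO wells with yeast and 100% = wells holding no yeast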
NALP3 yeast inh: NALP3 inhibition in yeast. Yeast reconstituted NLRP3/ASC/caspase-1, beta-gal luminescence, 24 h. inhibition, % at 10 µM. 0.39% of 330,000 active;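 active = inhibition of 50% or more; inactive = inhibition below 50%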;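 also: plate controls were induced DMSO wells for no effect and uninduced yeast grown without galactose for full effect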
tim23-1 inh: tim23-1 yeast growth inhibition | 1.3% of 330,000 active | S. cerevisiae tim23-1 growth, BacTiter-Glo luminescence, 24 h | inhibition, % at 20 µM;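 active = growth inhibition of the mutant yeast at or above 50%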;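 also: temperature-sensitive mutant grown at 25 °C; plate controls were DMSO-treated mutant yeast for no effect and medium wells lacking yeast for full effect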
PfHsp90 yeast 2: inhibits growth of yeast expressing Plasmodium falciparum Hsp90; inhibition, % at 9.4 µM; S. cerevisiae expressing PfHsp90, BacTiter-Glo ATP, 48 h; yeast lacking PDR1 and PDR3 efflux regulators; 0.32% of 310,000 active;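 active = every replicate shows inhibition above about 80%, whatever the replicate mean, limit read from the data; inconclusive = mean inhibition reaches the set limit but some replicate falls short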;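 also: 0% = DMSO neutral controls and 100% = 20 µM radicicol positive controls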
TIM10 inh: inhibits growth of TIM10 yeast strain | S. cerevisiae TIM10 strain growth, BacTiter-Glo luminescence, 24 h | inhibition, % at 10 µM | 1.4% of 330,000 active | AID 463195;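 active = inhibition of 40% or more at the single tested concentration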;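 also: wild-type TIM10 isogenic control strain grown at permissive 25 °C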
* marks the source's active call; other numbers are inactive results; ? = inconclusive; . = no result shown; + = active, no number. Shown are actives, neighbours in structure and some others; about 3.7% of the full set was active somewhere.

SMILES	tim10-1 inh	NALP3 yeast inh	tim23-1 inh	PfHsp90 yeast 2	TIM10 inh
O=C1OC(c2ccccc2)(c2ccc3cc(O)ccc3c2)c2ccccc21 (stereo not given)	.	.	.	113*	.
O=C(C1CCCO1)N1CCN(S(=O)(=O)c2ccc(Cl)cc2)CC1 (stereo not given)	6	23	-2	-5	1
CCCCC(=O)NC(c1ccccc1OC)c1ccc2cccnc2c1O (stereo not given)	3	13	34	106*	-38
NNc1nc(-c2ccccc2Cl)nc2ccccc12	21	15	21	-31	12
CC(C(=O)N1CCc2ccccc21)N(C)CC(=O)Nc1cccc(F)c1 (stereo not given)	3	4	28	12	2
CCCCN1C(=O)/C(=C/C=C2\Oc3ccccc3N2CC)SC1=S	.	.	.	99*	.
O=C(CCl)N(C1CCCC1)C1CCS(=O)(=O)C1 (stereo not given)	-4	9	14	-8	7
Cc1cccc(C)c1NC(=O)COC(=O)c1ccc([N+](=O)[O-])o1	-97	21	-49	87*	-106
CCc1sc(C(=O)Nc2nc(-c3ccccn3)cs2)cc1C	10	22	25	107*	12
CCCC(=O)NC(c1ccc2c(c1)OCO2)c1cc(Cl)c2cccnc2c1O (stereo not given)	34	9	43	99*	-16
O=C(NC(C(=O)N/N=C/c1cc([N+](=O)[O-])ccc1O)c1n[nH]c(=O)c2ccccc12)c1ccccc1 (stereo not given)	13	15	24	3	-8
CN(C)c1ccc(N=Cc2nc(-c3ccccc3)oc2OC(=O)c2ccccc2)cc1	12	12	25	-6	12
CC(C)=CCc1cc([C@@H]2COc3c(ccc4c3C=CC(C)(C)O4)C2)c(O)cc1O	27	7	43	105*	26
COc1cccc2c1C(=O)c1c(O)c3c(c(O)c1C2=O)CC(O)(C(=O)CO)CC3OC1CC(N(C)C)C(O)C(C)O1 (stereo not given)	.	.	.	106*	.
O=C1C(F)=CC(COC(c2ccccc2)(c2ccccc2)c2ccccc2)OC1n1cc(F)c(=O)[nH]c1=O (stereo not given)	.	.	.	102*	.
CC(C)(C)c1ccc(NC(=O)COC(=O)c2ccc([N+](=O)[O-])s2)cc1	.	.	.	109*	.
COc1ccc(CC(=O)O/N=C(\N)c2ccccc2)cc1OC	13	16	-1	-7	-3
Cc1cc(C)c2c(N=NN3CCOCC3)[nH]nc2n1	9	16	5	102*	3
O=C(c1cccs1)N1CCN(c2ncc(C(F)(F)F)cc2Cl)CC1	19	14	29	4	5
Cc1cccc(N=Nc2cn[nH]c2-c2ccco2)c1	15	11	29	-14	12
COc1cc2cnc(-c3ccccc3)c(C(=O)c3ccc(F)cc3)c2cc1OC	8	5	47	85*	0
COC(=O)CN1C(=S)N(c2ccc(OC)cc2)C(=O)/C1=C/c1ccc(N2CCOCC2)cc1	.	.	.	6	.
Oc1ccc(Cl)c2cccnc12	.	.	.	108*	.
C[C@@H](NC(=O)/C(C#N)=C/c1ccc(O)c(O)c1)c1ccccc1	9	30	21	-17	3
CC1C(=O)C(C)C(c2cc(Cl)ccc2O)NC1c1cc(Cl)ccc1O (stereo not given)	27	9	37	13	-5
SMILES	tim10-1 inh	NALP3 yeast inh	tim23-1 inh	PfHsp90 yeast 2	TIM10 inh
Cc1ccc([N+](=O)[O-])cc1N=Nc1c(-c2ccc([N+](=O)[O-])cc2)[nH]n(C(N)=S)c1=O	.	.	.	-30	.
Cc1c(C(=O)NCCSCc2cccc(C(F)(F)F)c2)cnn1-c1ccc(Cl)cc1	4	29	44	84*	4
F[B-](F)(F)c1cc2cc(Br)ccc2s1	.	.	.	117*	.
COc1ccc(-c2nc(CS(=O)(=O)CC(=O)NCc3cccc(F)c3)c(C)o2)cc1	10	6	4	15	9
COc1ccc(C2=CC3=C(Br)C(=O)C(C)(OC(=O)c4ccco4)C(=O)C3=CO2)cc1 (stereo not given)	31	8	36	+	15
Cc1nn(-c2ccc(Cl)cc2)c(Cl)c1/C=N/NC(=O)c1ccc(NS(=O)(=O)c2cccs2)cc1	-5	27	11	-15	15
COc1cc(C#Cc2c(-c3cncn3C)n(C)c3ccc(-c4ccc(OC)nc4)cc23)cc(OC)c1	24	2	25	+	5
CCCOc1ccc(N2C(=O)CC(N3CCC(C(=O)OCC)CC3)C2=O)cc1 (stereo not given)	39	14	38	105*	38
CCCCCCCC/C=C\CCCCCCCC(=O)NCCO	29	25	12	109*	-2
CCN(CCO)C1CC(=O)N(c2ccccc2C)C1=O (stereo not given)	35	22	8	124*	17
O=C1/C(=C\c2cccc(O)c2O)SC(=S)N1Cc1ccccc1	-50	27	39	108*	6
CCOC(=O)c1ccc(N2C(=O)CC(N3CCC(O)(c4ccc(Br)cc4)CC3)C2=O)cc1 (stereo not given)	15	10	10	96*	14
Cn1c(=S)ccc2ccccc21	0	-3	2	-26	9
O=C1N=C(c2ccccc2)S/C1=C\c1cccs1	6	8	36	0	25
CC(=NNC(=S)N1CC2CCC(CC2)C1)c1cnccn1	.	.	.	145*	.
Cn1ncc(Cl)c1C(=O)NC1CCCC1	18	-8	1	-5	-1
COc1cccc(-c2nc(NC3CCCC3)c3ccccc3n2)c1O	36	-3	49	117*	-13
CC(C)C(=O)NC(c1cccc([N+](=O)[O-])c1)c1ccc2cccnc2c1O (stereo not given)	10	24	38	119*	3
CCN(C(=O)COC(=O)CCc1ccccc1)c1ccccc1	10	1	24	-10	26
Cc1csc(CNc2ncnc3ccc(-c4cccc(Cl)c4)cc23)c1	0	27	38	122*	-7
COc1ccc(Nc2nc3ccc(C)cc3n3cnnc23)cc1Cl	19	30	29	-19	9
CCOC(=O)c1cc2cc(OCc3ccccc3)ccc2nc1C	-74	36	-40	118*	0
Cc1c(C(=O)N(Cc2ccccc2)Cc2cccs2)cnn1-c1ccc(Cl)cc1	18	8	7	105*	-2
O=S(=O)(Nc1ccc(-c2nc3cccnc3s2)cc1)c1cccs1	10	3	14	-4	4
Nc1ccc2oc(-c3ccccc3Cl)nc2c1	25	7	22	19	5
Cc1ccccc1N1C(=O)CC(N(O)c2ccccc2)C1=O (stereo not given)	18	19	19	16	7
COc1ccc(-c2nnc3n(CCc4ccccc4)c(=O)c4ccccc4n23)c(OC)c1	19	21	-2	107*	26
O=C(Nc1nc(-c2ccccn2)cs1)c1ncc(Cl)c(Cl)c1Cl	30	5	-34	110*	-13
N#C/C(=C\c1cc(Cl)ccc1O)C(=O)NC1CCCCC1	27	20	31	-8	22
